# Source: PubChem (Johns Hopkins Ion Channel Center)
# A selection: hits, their analogues and other compounds. The true share with any hit is near 1.6%.
# KCNQ2 block: KCNQ2 (rat) channel inhibition. actives 1.1% (n = 310,000). CHO-K1 KCNQ2, FluxOR thallium flux, 20 min; stronger effect = lower value. O88943. B-score at 10 µM;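 active means fluorescence ratio B-score at most minus 3 library SDs, with starting brightness B-score within 2 library SDs, cut at about -5.5 in these data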
# KCNQ2 pot: KCNQ2 (rat) channel potentiation | CHO-K1 KCNQ2, FluxOR thallium flux fluorescence; stronger effect = higher value | O88943 | B-score at 10 µM | AID 2239 | actives 0.54% (n = 310,000);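 active means fluorescence ratio B-score at least 3 SD of library B-scores, with initial fluorescence B-score within 3 of them, cut at about 5.3 in these data; same plate scores as AID 2156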;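 further: B-score of peak minus minimum over baseline fluorescence ratio after K+ and Tl+ stimulus; positive B-score means potentiation of KCNQ2 with more thallium influx and brighter signal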
# Kir21 confirm: confirmation of mouse Kir2.1 potassium channel inhibitors | Tl flux remaining, % of negative control (stronger effect = lower value), % at 10 µM | shares compounds with KCNQ2 pot | AID 2032 | actives 41% (n = 2,300) | Kir2.1-expressing cells, FluxOR thallium flux fluorescence; stronger effect = lower value;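 active means Primary-screen hit whose thallium flux fell at least 3 control SD below untreated wells in both duplicates, with normal baseline fluorescence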
# HEK293 ctr: counter-screen for Kir2.1 inhibitors: effect in parental HEK293 cells | shares compounds with KCNQ2 pot | FluxOR thallium flux fluorescence; 0% = unstimulated blank wells | FluxOR signal as % of negative control (100 = no effect), % at 10 µM | actives 19% (n = 2,300) | AID 2105;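 active means dye signal at least 3 control SD above or below untreated wells in both duplicates, raw fluorescence within 3, either direction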;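 further: percent is based on the flux ratio of peak minus minimum fluorescence over baseline F0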
# CHO-K1 Tl ctr: parental CHO-K1 activity in KCNQ2 potentiator counter-screen; shares compounds with KCNQ2 pot; parental CHO-K1 cells, FluxOR thallium flux fluorescence; zero = vehicle mean+3SD, 100% = vehicle-minus-blank window; activity increase over 3SD of controls, % at 10 µM; actives 43% (n = 1,200); AID 2282;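 active means signal rise of at least 3 SD above the untreated control mean, in both duplicate wells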;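 further: counter screen of KCNQ2 potentiator hits so any rise reflects channel-independent effects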
# KCNQ1 pot spec: human KCNQ1 counter-target activity of KCNQ2 potentiators | actives 28% (n = 1,200) | CHO KCNQ1 stable, FluxOR thallium flux fluorescence; beyond 3SD, as % of vehicle-control signal | shares compounds with KCNQ2 pot | activation over 3SD threshold, % at 10 µM;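 active means fluorescence ratio rise of at least 3 SD of vehicle wells above their mean, in both replicate wells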
# KCNQ2 pot confirm: rat KCNQ2 channel potentiator confirmation; shares compounds with KCNQ2 pot; CHO-KCNQ2 cells, FluxOR thallium flux fluorescence; actives 68% (n = 1,200); potentiation, less the hit threshold, % at 10 µM;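 active means fluorescence ratio rising 3 SD or more over the vehicle control mean in both replicates, plus primary screen hit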;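 further: peak minus minimum thallium fluorescence divided by baseline after K/Tl stimulus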
# Kir2-1 sel: selectivity of KCNQ2 potentiators: effect on mouse Kir2.1 | shares compounds with KCNQ2 pot | actives 2% (n = 1,200) | activity over 3SD threshold, % at 10 µM | HEK293 Kir2.1, FluxOR thallium flux fluorescence | AID 2345;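 active means fluorescence ratio rise of at least 3 SD above the vehicle-control mean, seen in both replicates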
# KCNQ2 W236L pot: potentiates the retigabine-insensitive rat KCNQ2 W236L mutant channel. current increase over 3SD of negative controls (%), stronger effect = higher value, % at 25 µM. CHO KCNQ2-W236L, automated patch clamp current. shares compounds with KCNQ2 pot. AID 2558. actives 10% (n = 940);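 active means current increase at least 3 SD of the untreated controls above them in both duplicate recordings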
# Numbers stand for hits; 0 = inactive; - = no result shown.
SMILES,KCNQ2 block,KCNQ2 pot,Kir21 confirm,HEK293 ctr,others
OCCN(Cc1ccccc1)Cc1cccc(F)c1,0,0,-,-,
CC(C(=O)OCC(=O)Nc1ccc2c(c1)OCO2)N1C(=O)c2ccccc2C1=O (configuration not stated),0,-,-,-,
Cc1cc2cc(CN(CC3CCCO3)C(=S)NCc3ccco3)c(=O)[nH]c2cc1C (configuration not stated),0,0,-,-,
CSc1ccc(CNCC(O)c2ccccc2)cc1 (configuration not stated),0,-,59%,0,
CCN(c1cccc(C)c1)S(=O)(=O)c1cc2c3c(c1)CCC(=O)N3CCC2,0,-,0,0,
O=C(NC(=S)NCCC1=CCCCC1)c1ccco1,0,11.9,0,229.0%,CHO-K1 Tl ctr=0;KCNQ1 pot spec=0;KCNQ2 pot confirm=33.6;Kir2-1 sel=0;KCNQ2 W236L pot=0
COc1cccc(C(C)NC(=S)NCc2ccc(Cl)cc2)c1 (configuration not stated),0,0,52%,0,
CC(C)CC1Nc2ncnc(N3CCN(c4ccccn4)CC3)c2N(Cc2ccc(Br)cc2)C1=O (configuration not stated),0,-,-,-,
Cn1c(NCc2c(O)ccc3ccccc23)nc2ccccc21,0,-,-,-,
Cc1cc(Cl)c(S(=O)(=O)N2CCSCC2)cc1OCC(=O)NC1CCCCC1,0,32,0,126%,CHO-K1 Tl ctr=6.8;KCNQ1 pot spec=0;KCNQ2 pot confirm=122;Kir2-1 sel=0;KCNQ2 W236L pot=0
CCCCNc1c(-c2cccc(-c3cc(C(C)=O)cs3)c2)nc2ccc(C)cn12,0,-,-,-,
COc1ccc(NC(=O)CSc2nc3ccccc3c(=O)n2CCCN2CCCCC2)c(OC)c1,0,-,62%,0,
Cc1cc(C)c(-c2cc(NC(=O)COC(=O)c3ccc(NC(=O)CC#N)cc3)n(-c3ccccc3)n2)cc1C,0,-,-,-,
COc1ccc(/C(N)=N/OC(=O)c2ccc(C)c([N+](=O)[O-])c2)cc1OC,0,-,-,-,
O=C(Nc1ccc(Br)c(C(F)(F)F)c1)c1ccc(C(F)(F)F)cc1,0,-,-,-,
Cc1cc(C)cc(OCC(=O)NCCN2CCOCC2)c1,0,-,-,-,
Cc1ccc(S(=O)(=O)Nc2c(C)nn(C)c2C)cc1C,0,-,-,-,
O=C1CC(N2CCN(Cc3ccccc3)CC2)C(=O)N1CCc1ccccc1 (configuration not stated),0,0,-,-,
NS(=O)(=O)c1ccc(CCNCc2ccccc2OCc2ccc(Cl)cc2)cc1,0,0,44%,0,
NC(=O)N/N=C/c1coc2ccc3ccccc3c2c1=O,0,0,-,-,
Cc1cc(C)cc(NC(=O)c2ccc(Cn3nc(C)c(Cl)c3C)o2)c1,0,-,-,-,
Cc1nc2c3ccccc3nc(SCC(=O)c3ccc(Cl)cc3)n2n1,0,0,-,-,
O=C(N/N=C/c1ccc(-c2ccc(S(=O)(=O)Nc3ncccn3)cc2)o1)c1cc2ccccc2cc1O,0,5.55,0,0,CHO-K1 Tl ctr=0;KCNQ1 pot spec=0;KCNQ2 pot confirm=0;Kir2-1 sel=0
Cc1ccc(C(C)C)cc1S(=O)(=O)NCc1ccccn1,0,-,67%,0,
Cc1ccc2cc(/C=C(\C#N)C(N)=O)c(N3CCCCC3)nc2c1,0,-,-,-,
COCCNC(=O)/C(C#N)=C/c1ccc(N2CCOCC2)o1,0,-,-,-,
Cc1ccccc1NC(=O)CC(O)(C(F)(F)F)C(F)(F)F,0,0,-,-,
O=C(C[n+]1ccccc1)N/N=C/c1ccco1,0,0,-,-,
O=C(CCC(=O)N1CCOc2ccc(Cl)cc21)NCCCN1CCC(Cc2ccccc2)CC1,0,-,0,0,
CCOc1c(C)cnc2c1c(=O)n(Cc1ccccc1Cl)c(=O)n2C,0,-,-,-,
